Only a selection was taken, and hits are over-represented in it overall.
Cycloheximide cs = affects cycloheximide protein synthesis inhibition readout, counter-screen. cell reporter, cycloheximide protein synthesis inhibition counterscreen. max response, %. hit rate 12% among 300,000; in the data active means max response mostly above about 13%, no sharp cut-off; inactive means mostly below about 14%; further: read at 38.3 µM for the half of the compounds with a filed dose; 0% is about no effect
Giardia FBPA inh = Giardia lamblia aldolase inhibition; hit rate 0.71% among 290,000; AID 2451; purified Giardia FBPA; A8B2U2; Potency, µM (top dose mostly 59.6 µM), inactives show top-dose activity, negative = inhibition, actives largely listed as inhibitors; further: potency means the concentration at half of the fitted maximal effect; on the % scale 0 is the no-effect control and ±100 the full control effect; nearly all actives have a fitted effect of over 55% in size
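Giardia FBPA (40 nM reagent) was preincubated 10 min at RT with compound (up to 57.5 uM final), then substrate plus GAPDH/TPI/NAD/arsenate coupling system with diaphorase/resazurin was added; resorufin fluorescence (525/598 nm) was read after 20 min.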
RE007 growth inh = less growth of the S. pombe RE007 Vpr strain. S. pombe RE007 Vpr strain, BacTiter-Glo ATP luminescence, 24 h. Potency, µM (highest dose often 92.2 µM), inactives show top-dose activity change, negative = less growth, usual class: inhibitors. hit rate 0.21% among 360,000. AID 651644; active means well fitted falling curve with a large enough effect; inconclusive means small, poorly fitted or top-dose-only effect; inactive means no such curve, though single readings can be large or run the other way; further: potency means the concentration at half of the fitted maximal effect; on the % scale 0 is the no-effect control and ±100 the full control effect; nearly all actives have a fitted effect of over 50% in size
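Fission yeast RE007 carrying one integrated HIV-1 vpr copy, seeded at OD 0.01 in PMG+AL medium with 23 nL pinned compound. Grown 24 h at 30 degrees; viability read by BacTiter-Glo luminescence after 5 min.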
LmPK inh = inhibitors of Leishmania mexicana pyruvate kinase. purified LmPK, Kinase-Glo ATP luminescence, 1 h. Potency, µM (highest dose often 57.5 µM), for inactives: at the highest dose activity change, negative = inhibition, most hits filed as inhibitors. AID 1721. hit rate 0.37% among 290,000; further: potency means the concentration at half of the fitted maximal effect; on the % scale 0 is the no-effect control and ±100 the full control effect
Target sequence (Q27686 whole entry, looked up): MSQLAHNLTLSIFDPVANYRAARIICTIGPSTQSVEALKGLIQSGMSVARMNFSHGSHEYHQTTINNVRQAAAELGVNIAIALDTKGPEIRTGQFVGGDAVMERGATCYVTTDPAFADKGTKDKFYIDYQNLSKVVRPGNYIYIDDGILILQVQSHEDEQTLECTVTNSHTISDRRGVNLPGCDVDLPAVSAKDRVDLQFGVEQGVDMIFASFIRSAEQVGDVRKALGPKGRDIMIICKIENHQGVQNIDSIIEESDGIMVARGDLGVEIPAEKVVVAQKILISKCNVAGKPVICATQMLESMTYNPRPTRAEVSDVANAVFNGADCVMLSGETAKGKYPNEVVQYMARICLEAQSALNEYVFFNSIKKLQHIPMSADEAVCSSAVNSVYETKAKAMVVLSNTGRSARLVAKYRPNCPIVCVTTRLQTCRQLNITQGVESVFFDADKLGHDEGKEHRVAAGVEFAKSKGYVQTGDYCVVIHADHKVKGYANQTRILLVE
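Screened at intermediate enzyme activity to detect both inhibitors and activators: LmPK at 0.1 nM, with a 0.5 nM enzyme column as activation reference. PEP 0.5 mM, ADP 0.1 mM; ATP detected by luminescence after 1 h.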
Tb PYK inh = T. brucei pyruvate kinase inhibition. TbPYK enzyme, Kinase-Glo Plus ATP luminescence, 45 min. Potency, µM (doses to about 76.8 µM), for the others: at the top dose activity, negative = inhibition, usual class: inhibitors. hit rate 0.12% among 410,000. AID 624173; further: potency means the concentration at half of the fitted maximal effect; on the % scale 0 is the no-effect control and ±100 the full control effect; nearly all actives have a fitted effect of over 50% in size
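Activity of T. brucei pyruvate kinase was followed by Kinase-Glo Plus luminescence after the enzyme reacted 45 min at room temperature with 130 uM ADP (final) and substrate. Test compounds were added before ADP at multiple concentrations.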
Shiga inhibitor = blocks Shiga toxin action in Vero cells; Vero cells, Shiga toxin protein synthesis inhibition reporter; hit rate 9.2% among 290,000; inhibition, % at 38.7 µM; AID 2315; in the data active means inhibition mostly above about 28%, no sharp cut-off; inactive means mostly below about 43%; further: 0% is about no effect
Active calls of the source: *; ? = inconclusive; . = not tested or not shown; + = active, no number. Unless noted, the call rests on the fitted dose curve; in most records, active means well fitted curve in the direction sought with a large enough effect; inconclusive means small, poorly fitted or top-dose-only effect, or another doubt; inactive means no such curve, though single readings can be large; an effect the other way counts as inactive or inconclusive.

SMILES	Cycloheximide cs	Giardia FBPA inh	RE007 growth inh	LmPK inh	Tb PYK inh	Shiga inhibitor
CCOC(=O)Cn1c(=O)oc2cc(S(=O)(=O)N(C)c3cccc(C)c3)ccc21	0	-2%	8%	4%	4%	-14
CCOC(=O)c1ccc(-n2nc(C)cc2C)cc1	15*	-3%	-13%	-4%	-4%	+
COc1ccc(OC)c(NC(=O)Cn2cc(S(=O)(=O)c3ccccc3)c(=O)c3cc(C)ccc32)c1	.	.	.	.	1%	.
Cc1nnc(SCc2ccc(Cl)cc2Cl)[nH]c1=O	12*	-3%	16%	5%	6%	22
COc1cccc(-c2nnc(N(C)C(=O)C3CCOC3)s2)c1 (configuration not stated)	29*	-2%	7%	2%	-4%	58*
CCC(CC)C(=O)OCC(=O)Nc1cccc([N+](=O)[O-])c1	15*	-2%	10%	-1%	0%	37*
CCn1cc(Br)c(C(=O)Nc2ccc(Cl)cc2Cl)n1	25*	4%	-19%	0%	-4%	55
CCOC(=O)c1c(CSc2cccs2)n(C)c2cc(Br)c(O)c(CN(C)C)c12	-2	-15%	-14%	7%	-26%	15
COc1ccc(C(=O)Nc2ccc(Cl)cc2C(=O)NCc2ccco2)cc1OC	43*	-8%	6%	-1%	-1%	55*
O=C(NC(O)C(=O)c1ccccc1)c1ccccn1 (configuration not stated)	26*	-17%	6%	-7%	-2%	38*
CCn1cc(/C=C(\NC(=O)c2ccc(OC)c(OC)c2)C(=O)NCCCn2ccnc2)c2ccccc21	.	.	.	.	1%	.
CCCC(CCC)C(N)=O	.	.	.	.	-10%	.
CCCOc1ccc(C(=O)Nc2ccc(NC(=O)c3cccs3)cc2)cc1	13	5%	2%	2%	-3%	49*
CC(=O)Nc1ccc(NC(=O)c2ccc(NC(=O)c3ccccc3)cc2)cc1	19	.	7%	-13%	-16%	-18
Cc1cc(-n2c(C)cc(C(=O)CN3C(=O)NC4(CCCCC4)C3=O)c2C)no1	9.7*	-2%	14%	6%	9%	11
O=C(Nc1cccc(Br)c1)c1ccc(CN2CCc3ccccc3C2)cc1	17*	-4%	-3%	-2%	1%	19
C/C(=N\NC(=O)C1(C)CC1(Br)Br)c1cccc(NC(=O)C2CCC2)c1 (configuration not stated)	-1	1%	3%	-5%	-7%	7
CC(=O)c1ccc(NC(=O)CN2CCN(c3ncccn3)CC2)cc1	3	-28%	-1%	1%	2%	-13
O=C(NCc1ccccc1Cl)c1ccc2c(c1)OCO2	18*	.	3%	-4%	-5%	32*
O=[N+]([O-])c1nn(-c2ccc3c(c2)OCCO3)n(O)c1=NC1CCCC1	32*	-3%	10%	-3%	-5%	42*
C=CCNc1nc(Cl)nc(Nc2ccccc2)n1	22*	3%	5%	0%	1%	40*
O=C(/C=C/c1cccnc1)c1ccccc1O	-1	1%	.	-13%	-3%	-15
Cc1cccc(/C(N)=N/OC(=O)C23CC4CC(CC(C4)C2)C3)c1	42*	-2%	-12%	1%	-14%	84*
C=CCn1c(SCc2ccc(C(=O)Nc3ccccc3)cc2)nnc1-c1ccccc1	19*	0%	-6%	-4%	-11%	36
Cc1ccc(C)c(CN2C(=O)N(c3cc(Cl)ccc3C)S(=O)(=O)c3ccccc32)c1	.	.	.	.	3%	.
SMILES	Cycloheximide cs	Giardia FBPA inh	RE007 growth inh	LmPK inh	Tb PYK inh	Shiga inhibitor
CCOC(=O)c1c(C)[nH]c(C(=O)COC(=O)CNC(=O)C2CCCCC2)c1C	34*	1%	4%	8%	1%	146*
Cc1ccccc1NC(=O)CSc1nc2ccccc2o1	23*	-3%	-3%	2%	2%	63*
CCN(CC)C(=O)CSc1nc2cc3c(cc2c(=O)n1Cc1ccc(C(=O)NCCc2ccc(OC)c(OC)c2)cc1)OCO3	.	.	.	.	-8%	.
O=C(Nc1ccc(NC(=S)NC(=O)c2cccs2)cc1)c1ccccc1	11	-11%	2%	1%	4%	-2
CCC(C)(C)c1ccc2c(c1)C(=O)c1ccccc1C2=O	62*	4%	-14%	-19%	-2%	37*
NC(=O)c1nnn(-c2cccc(C(F)(F)F)c2)c1-c1ccccc1	5	-1%	24%	2%	5%	-11
Cc1ccccc1-n1c(O)c(/C=N/Nc2nc3c(c(=O)n(C)c(=O)n3C)n2C)c(=O)[nH]c1=S	-2	2%	10%	-3%	-25%	-3
CCCCn1nnc(NC(=O)c2ccc(-c3cccc(Cl)c3)o2)n1	33*	0%	13%	2%	-5%	68*
O=C(Oc1ccc(/C=N/NC(=O)c2ccco2)cc1)c1ccccc1	.	.	2%	.	1%	.
Cc1cc(NC(=O)CSc2ncc(C(=O)Nc3ccccc3)c(=O)n2C)no1	.	.	.	.	3%	.
Cc1cccc(NC(=O)CN2C(=O)N/C(=C\c3ccc(N4CCOCC4)cc3)C2=O)c1	39*	2%	-26%	-5%	0%	68*
Nc1nonc1OCCc1ccccc1	12*	-2%	-2%	-2%	-3%	36
CCOC(=O)N1CCN(Cc2nc(-c3cccc(Cl)c3)no2)CC1	-3	0%	-3%	4%	-1%	7
Cc1cc(C(=O)NCCC2=CCCCC2)c(C)o1	39*	-12%	4%	-2%	-8%	117*
Cc1ccccc1-c1nnc(NC(=O)c2cc3ccccc3oc2=O)s1	-3	2%	.	3%	.	-15
CCCCOc1ccccc1C1CC(=O)Nc2ccc3ccccc3c21 (configuration not stated)	.	.	.	.	0%	.
COc1ccc(/C=C2\N=C(c3ccc(C)cc3)OC2=O)cc1	1	8%	-12%	1%	-1%	.
Cc1cccc(C(=O)Nc2cccc(OC(=O)c3cccc(C)c3)c2)c1	34*	1%	1%	-3%	9%	87
